Results filed as inconclusive are left out. A call without a number means that no potency is given here. Calls of active or inactive are those of the source. Unless noted, calls come from the whole dose curve.
Columns and labels:
[1] = Nuclear factor erythroid 2-related factor 2/antioxidant responsive element (Nrf2/ARE) small molecule agonists: luciferase reporter gene qHTS assay in human keratinocytes (AID 1919969); note: nearly all actives have a fitted effect of over 35% in size; note: potency is the fitted concentration of half-maximal effect
[2] = biological target: Gonadotropin-releasing hormone receptor (Homo sapiens) (UniProt P30968); test: Human gonadotropin-releasing hormone receptor (GnRHR) small molecule agonists, calcium flux assay in GnRHR-HEK293 cells (AID 1920063); note: nearly all actives have a fitted effect of over 35% in size
Gonadotropin-releasing hormone receptor (Homo sapiens), sequence (P30968 whole entry, looked up): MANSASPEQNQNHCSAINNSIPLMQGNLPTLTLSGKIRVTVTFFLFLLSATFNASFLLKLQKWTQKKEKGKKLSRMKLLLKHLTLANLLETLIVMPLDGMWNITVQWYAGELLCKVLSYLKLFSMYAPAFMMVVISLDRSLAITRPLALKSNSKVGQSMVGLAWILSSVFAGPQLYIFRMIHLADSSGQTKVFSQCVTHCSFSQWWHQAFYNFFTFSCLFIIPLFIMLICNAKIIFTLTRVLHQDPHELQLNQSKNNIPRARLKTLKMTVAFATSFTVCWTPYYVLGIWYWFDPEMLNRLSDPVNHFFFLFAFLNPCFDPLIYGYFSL
Procedure, shortened: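 Calcium-dye fluorescence, Ex/Em=480/540, recorded every 1 sec over 3 min after compound addition to GnRHR-HEK293 cells. Cells had been seeded 18 hours earlier and dye-loaded for 1 hour at 37 C. Fifteen concentrations, triplicates.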

[3] = biological target: KiSS-1 receptor (Homo sapiens) (UniProt Q969F8); test: Human kisspeptin (KISS1R) small molecule agonists, calcium flux assay in KISS1R-HEK293 cells (AID 1920064; active = well fitted activation curve with a large enough effect in the repeat runs)
KiSS-1 receptor (Homo sapiens), sequence (Q969F8 whole entry, looked up): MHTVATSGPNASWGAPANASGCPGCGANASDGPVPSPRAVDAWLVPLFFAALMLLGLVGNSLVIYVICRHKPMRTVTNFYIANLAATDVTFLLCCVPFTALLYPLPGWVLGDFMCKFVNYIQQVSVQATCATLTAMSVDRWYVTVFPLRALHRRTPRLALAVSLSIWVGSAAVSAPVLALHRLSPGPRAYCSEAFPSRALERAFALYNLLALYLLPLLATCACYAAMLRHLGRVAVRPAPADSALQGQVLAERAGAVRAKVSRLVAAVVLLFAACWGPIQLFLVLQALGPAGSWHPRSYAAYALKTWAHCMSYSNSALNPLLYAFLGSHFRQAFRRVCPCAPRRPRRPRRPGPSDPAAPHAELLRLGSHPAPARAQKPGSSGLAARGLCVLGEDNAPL
Procedure, shortened: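 Calcium flux read-out: kinetic fluorescence at Ex/Em=480/540, 1 s intervals over 3 min, after pin-tool compound addition to dye-loaded KISS1R-HEK293 cells. Fifteen concentrations, triplicates.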

[4] = G protein-coupled receptor (GPCR) small molecule agonists, calcium flux assay: HEK293 wild type cell line counter screen (AID 1920065)
Procedure, shortened: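 Agonist mode; 18 h seeding at 37 C, 1 h dye load at 37 C; compounds pinned from DMSO, ATP as positive control; kinetic fluorescence 480/540 nm, 3 min, 1 s reads; 15 concentrations, triplicate.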

[5] = p53 small molecule agonists, cell-based qHTS assay with human liver microsomes (AID 1963577);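 note: p53 response element beta-lactamase reporter cells with liver microsomes plus NADPH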
Procedure, shortened: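 With metabolic activation: human liver microsomes (0.5 mg/mL final) plus NADPH (0.5 mg/mL final) added alongside compounds to p53RE-bla cells; 16 h 37 C exposure; beta-lactamase read by LiveBLAzer fluorescence.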

[6] = p53 small molecule agonists, cell-based qHTS assay with rat liver microsomes (AID 1963578)
Procedure, shortened: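 Metabolic activation by rat liver microsomes and NADPH, each 0.5 mg/mL final, added right after compounds to p53RE-bla reporter cells (4,000/well, plated 5 h earlier). 16 h at 37 C, then LiveBLAzer substrate for 2 h at room temperature in the dark; fluorescence read-out.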

[7] = p53 small molecule agonists, cell-based qHTS assay with human liver microsomes: qHTS cell viability counter screen (AID 1963579); note: nearly all actives have a fitted effect of over 45% in size
Procedure, shortened: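 Metabolic activation used human liver microsomes and NADPH, both 0.5 mg/mL final, over 16 hours at 37 C on p53RE-bla cells (4,000/well). Cytotoxicity measured by CellTiter-Glo luminescence, 30 min at room temperature.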

[8] = p53 small molecule agonists, cell-based qHTS assay with rat liver microsomes: qHTS cell viability counter screen (AID 1963580); note: nearly all actives have a fitted effect of over 45% in size
Procedure, shortened: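 Cytotoxicity counter screen: intracellular ATP read by CellTiter-Glo luminescence in the p53 reporter wells. HCT-116 p53RE-bla cells were treated for 16 h at 37 C alongside rat liver microsomes and NADPH, each 0.5 mg/mL final.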

[9] = p53 small molecule agonists, cell-based qHTS assay: qHTS cell viability counter screen (AID 1963581); note: nearly all actives have a fitted effect of over 45% in size
Procedure, shortened: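 Cytotoxicity read-out: ATP-based luminescence (CellTiter-Glo, 30 min RT) measured in the same wells as the p53 reporter assay, HCT-116 p53RE-bla cells, 16 h compound exposure at 37 C.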

[10] = p53 small molecule agonists, cell-based qHTS assay (AID 1963582; active = well fitted activation curve with a large enough effect in the signal ratio in the repeat runs, not every such curve was filed as active; the % refers to the signal ratio; note: potency is the fitted concentration of half-maximal effect)
Procedure, shortened: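 Fluorescence intensity read-out of a beta-lactamase reporter under a p53 response element. Cells were exposed to DMSO-dissolved compounds for 16 h at 37 C, then developed with FRET substrate for 2 h at RT.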

[11] = biological target: 5-hydroxytryptamine receptor 2A (Homo sapiens) (UniProt P28223); test: 5-hydroxytryptamine receptor 2A (HTR2A) small molecule antagonists, cell-based qHTS assay (AID 1963586); note: nearly all actives have a fitted effect of over 45% in size
5-hydroxytryptamine receptor 2A (Homo sapiens), sequence (P28223 whole entry, looked up): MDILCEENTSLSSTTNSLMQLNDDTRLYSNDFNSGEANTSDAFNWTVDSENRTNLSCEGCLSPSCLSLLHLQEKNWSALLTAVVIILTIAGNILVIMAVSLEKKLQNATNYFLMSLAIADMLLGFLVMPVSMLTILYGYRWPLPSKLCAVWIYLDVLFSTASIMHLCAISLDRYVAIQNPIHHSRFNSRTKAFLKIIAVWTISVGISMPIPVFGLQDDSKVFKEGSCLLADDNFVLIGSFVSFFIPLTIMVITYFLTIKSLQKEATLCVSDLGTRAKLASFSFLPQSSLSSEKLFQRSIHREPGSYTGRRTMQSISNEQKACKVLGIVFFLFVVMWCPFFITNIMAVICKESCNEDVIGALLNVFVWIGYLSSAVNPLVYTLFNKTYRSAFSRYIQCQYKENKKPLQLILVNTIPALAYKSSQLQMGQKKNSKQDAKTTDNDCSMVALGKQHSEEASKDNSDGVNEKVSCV
Procedure, shortened: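 CHO cells stably expressing human HTR2A were plated for 18 h at 37 C, then loaded with calcium dye for 1 h. Compounds were preincubated 5 min at room temperature before DOI (4 nM solution) was added. Kinetic fluorescence was read for 3 min.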

[12] = biological target: 5-hydroxytryptamine receptor 2A (Homo sapiens) (UniProt P28223); test: 5-hydroxytryptamine receptor 2A (HTR2A) small molecule agonists, cell-based qHTS assay (AID 1963587); note: nearly all actives have a fitted effect of over 30% in size
Procedure, shortened: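 Kinetic calcium-flux fluorescence (2 min, 1 sec intervals) after compound addition in agonist mode. HTR2A-CHO cells were cultured 18 h, then dye-loaded 1 h at 37 C.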

[13] = biological target: Muscarinic acetylcholine receptor M1 (Homo sapiens) (UniProt P11229); test: Cholinergic receptor muscarinic 1 (CHRM1) small molecule antagonists, cell-based qHTS assay (AID 1963588); note: nearly all actives have a fitted effect of over 40% in size
Muscarinic acetylcholine receptor M1 (Homo sapiens), sequence (P11229 whole entry, looked up): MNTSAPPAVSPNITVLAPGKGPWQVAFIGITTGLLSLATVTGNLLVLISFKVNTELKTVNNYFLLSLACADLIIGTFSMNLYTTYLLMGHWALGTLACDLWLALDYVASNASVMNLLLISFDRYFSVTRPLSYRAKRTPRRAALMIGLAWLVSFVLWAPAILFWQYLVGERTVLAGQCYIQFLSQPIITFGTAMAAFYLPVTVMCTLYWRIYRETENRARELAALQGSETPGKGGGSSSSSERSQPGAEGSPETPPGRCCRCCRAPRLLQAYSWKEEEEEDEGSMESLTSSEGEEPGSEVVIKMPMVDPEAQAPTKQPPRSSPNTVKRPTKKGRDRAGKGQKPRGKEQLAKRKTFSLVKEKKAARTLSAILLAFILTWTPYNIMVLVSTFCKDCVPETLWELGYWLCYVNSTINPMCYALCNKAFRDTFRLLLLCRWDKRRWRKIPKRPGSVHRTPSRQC
Procedure, shortened: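 Compounds were tested at 15 concentrations in three independent runs. Dye-loaded CHRM1-CHO cells were exposed 5 min at room temperature before stimulation by acetylcholine added at 50nM. Intracellular calcium was read kinetically on FDSS for 3 min.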

[14] = biological target: Muscarinic acetylcholine receptor M1 (Homo sapiens) (UniProt P11229); test: Cholinergic receptor muscarinic 1 (CHRM1) small molecule agonists, cell-based qHTS assay (AID 1963589); note: nearly all actives have a fitted effect of over 35% in size
Procedure, shortened: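 Calcium flux read-out: kinetic fluorescence at 1 sec intervals after pin-tool compound addition to dye-loaded CHRM1-CHO cells (human M1). Agonist mode; 15 concentrations tested in triplicate independent runs.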

[15] = cAMP Responsive Elements (CRE) small molecule agonists, cell-based qHTS assay (AID 1963590)
Procedure, shortened: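 Beta-lactamase reporter readout: LiveBLAzer B/G FRET substrate, 2 h at room temperature, added after 3 h compound treatment of CRE-bla HEK 293T cells at 37 C/5% CO2.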

[16] = biological target: Beta-2 adrenergic receptor (Homo sapiens) (UniProt P07550); test: Adrenergic beta2 receptor (ADRB2) small molecule antagonists, cell-based qHTS assay (AID 1963592); note: series mostly up to about 92 µM; nearly all actives have a fitted effect of over 50% in size
Beta-2 adrenergic receptor (Homo sapiens), sequence (P07550 whole entry, looked up): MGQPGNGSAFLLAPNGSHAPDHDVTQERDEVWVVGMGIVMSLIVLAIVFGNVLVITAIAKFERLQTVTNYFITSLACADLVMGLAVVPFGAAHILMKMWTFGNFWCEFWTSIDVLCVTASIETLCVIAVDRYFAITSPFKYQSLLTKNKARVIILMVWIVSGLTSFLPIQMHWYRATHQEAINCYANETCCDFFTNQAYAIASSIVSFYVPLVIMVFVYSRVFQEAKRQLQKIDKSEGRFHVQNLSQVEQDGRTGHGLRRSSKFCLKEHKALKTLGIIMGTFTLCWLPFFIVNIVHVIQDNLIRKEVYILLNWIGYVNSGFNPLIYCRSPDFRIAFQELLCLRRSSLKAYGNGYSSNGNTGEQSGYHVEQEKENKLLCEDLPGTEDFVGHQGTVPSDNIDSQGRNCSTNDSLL
Procedure, shortened: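 Assay format: CHO-ADRB2 cells, 18-20hr seeding at 37C/5% CO2, then compound plus 1nM isoproterenol agonist mix for 0.5hr RT. Homogeneous time-resolved fluorescence cAMP detection after 1hr, expressed as 665/615 nm ratio.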

[17] = biological target: Beta-2 adrenergic receptor (Homo sapiens) (UniProt P07550); test: Adrenergic beta2 receptor (ADRB2) small molecule agonists, cell-based qHTS assay (AID 1963593);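 note: CHO cells stably overexpressing human ADRB2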
Procedure, shortened: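 CHO cells stably over-expressing ADRB2 were plated overnight at 37C, then dosed with compounds plus a stimulation mix containing 100uM IBMX and 25uM Ro-20-1724 for 0.5hr at room temperature. cAMP was measured by HTRF competition, 1hr.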

[18] = biological target: D(2) dopamine receptor (Homo sapiens) (UniProt P14416); test: Dopamine D2 receptor (DRD2) small molecule agonists, cell-based qHTS assay (AID 1963594); note: nearly all actives have a fitted effect of over 35% in size
D(2) dopamine receptor (Homo sapiens), sequence (P14416 whole entry, looked up): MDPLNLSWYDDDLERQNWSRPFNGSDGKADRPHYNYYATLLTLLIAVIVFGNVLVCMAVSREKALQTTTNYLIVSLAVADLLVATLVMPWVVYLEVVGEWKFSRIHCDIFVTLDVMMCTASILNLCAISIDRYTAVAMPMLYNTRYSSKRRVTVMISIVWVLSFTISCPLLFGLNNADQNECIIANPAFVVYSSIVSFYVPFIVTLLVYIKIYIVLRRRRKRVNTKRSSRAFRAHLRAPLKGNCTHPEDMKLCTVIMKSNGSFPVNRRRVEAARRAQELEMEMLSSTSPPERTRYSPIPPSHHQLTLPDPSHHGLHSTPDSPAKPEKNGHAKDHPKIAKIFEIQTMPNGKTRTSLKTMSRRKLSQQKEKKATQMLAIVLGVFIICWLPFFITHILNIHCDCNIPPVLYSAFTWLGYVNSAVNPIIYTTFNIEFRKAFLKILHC
Procedure, shortened: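 cAMP accumulation in DRD2-HEK293 cells measured by HTRF after 1 h detection; compounds added 10 min before NKH477 (200nM […]) forskolin-analogue stimulation, 30 min at room temperature, with Ro20-1724 present at 0.1 mM final.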

[19] = biological target: D(2) dopamine receptor (Homo sapiens) (UniProt P14416); test: Dopamine D2 receptor (DRD2) small molecule antagonists, cell-based qHTS assay (AID 1963595; active = well fitted inhibition curve with a large enough effect in the signal ratio in the repeat runs, with a control signal flat; the % refers to the signal ratio)
Procedure, shortened: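 HEK293 cells stably expressing DRD2 were preincubated with 0.1 mM Ro20-1724, then with compound for 10 min at room temperature. Cells were stimulated with 200 nM NKH477 plus 12 nM quinpirole for 30 min, and cAMP was read by HTRF.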

[20] = cAMP Responsive Elements (CRE) small molecule antagonists, cell-based qHTS assay (AID 1963591; active = well fitted inhibition curve with a large enough effect in the signal ratio in the repeat runs, not every such curve was filed as active; the % refers to the signal ratio)
Procedure, shortened: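 HEK293T CRE-bla; 18 h preincubation; compound pin-transfer; NKH477 0.25 uM final, 3 h, 37 C; LiveBLAzer FRET substrate 2 h RT.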

SMILES | Potency [1] | Potency [2] | outcome [3] | outcome [4] | Potency [5] | Potency [6] | Potency [7] | Potency [8] | Potency [9] | Potency [10] | Potency [11] | Potency [12] | Potency [13] | Potency [14] | Potency [15] | Potency [16] | Potency [17] | Potency [18] | Potency [19] | Potency [20]
O=C(O)c1cccc(C(=O)O)c1C(=O)O | inactive | inactive | inactive | inactive | inactive | inactive | inactive | inactive | inactive | inactive | inactive | inactive | inactive | inactive | inactive | inactive | inactive | inactive | inactive | –
Cc1c(NC(C)C)c(=O)n(-c2ccccc2)n1C | inactive | inactive | inactive | inactive | inactive | inactive | inactive | inactive | inactive | inactive | inactive | inactive | inactive | inactive | inactive | inactive | – | inactive | inactive | inactive
COc1ccc(N)c([N+](=O)[O-])c1 | inactive | inactive | inactive | inactive | inactive | inactive | inactive | inactive | inactive | inactive | inactive | inactive | inactive | inactive | – | inactive | – | inactive | inactive | inactive
O=C1CCCC(=O)C1 | inactive | inactive | inactive | inactive | inactive | inactive | inactive | inactive | inactive | inactive | inactive | inactive | inactive | inactive | inactive | inactive | – | inactive | inactive | inactive
CCCCCCCCCCCCN1CCOCC1 | inactive | inactive | inactive | inactive | inactive | inactive | inactive | inactive | inactive | inactive | inactive | – | inactive | – | inactive | inactive | inactive | inactive | inactive | inactive
Cn1nnc2c(C(N)=O)ncn2c1=O | inactive | inactive | inactive | inactive | inactive | inactive | inactive | inactive | inactive | inactive | inactive | inactive | – | inactive | inactive | inactive | – | inactive | inactive | inactive
O=C(O)c1ccccc1C(=O)Nc1ccc(S(=O)(=O)Nc2nccs2)cc1 | inactive | inactive | inactive | inactive | inactive | inactive | inactive | inactive | inactive | inactive | inactive | inactive | – | inactive | inactive | inactive | inactive | inactive | inactive | inactive
CNC(=O)c1ccccc1Sc1ccc2c(/C=C/c3ccccn3)n[nH]c2c1 | 84.1 nM (active) | inactive | inactive | inactive | inactive | inactive | inactive | inactive | inactive | 1410 nM (active) | inactive | inactive | – | inactive | – | inactive | inactive | inactive | inactive | –
Cc1cc(-n2nc3ccc(Cl)cc3n2)c(O)c(C(C)(C)C)c1 | inactive | inactive | inactive | inactive | inactive | inactive | inactive | inactive | inactive | inactive | inactive | inactive | inactive | inactive | inactive | inactive | – | – | inactive | inactive
COC(=O)c1ccc(OC)cc1 | inactive | inactive | inactive | inactive | inactive | inactive | inactive | inactive | inactive | inactive | inactive | inactive | inactive | inactive | inactive | – | – | inactive | inactive | inactive
CC(C)C(=O)OCc1ccccc1 | inactive | inactive | inactive | inactive | inactive | inactive | inactive | inactive | inactive | inactive | inactive | inactive | inactive | inactive | inactive | inactive | – | inactive | inactive | inactive
C=C(C)c1cccc(C(C)(C)N=C=O)c1 | inactive | inactive | inactive | inactive | inactive | inactive | inactive | inactive | inactive | inactive | inactive | inactive | inactive | inactive | inactive | – | – | – | inactive | inactive
CO[C@@H]1COCC[C@@H]1N[C@@H]1CC[C@@](C(=O)N2CCc3ncc(C(F)(F)F)cc3C2)(C(C)C)C1 | inactive | inactive | inactive | inactive | inactive | inactive | inactive | inactive | inactive | inactive | inactive | inactive | – | inactive | inactive | inactive | inactive | inactive | inactive | inactive
CSSc1ccoc1C | inactive | inactive | inactive | inactive | inactive | inactive | inactive | inactive | inactive | inactive | inactive | inactive | inactive | inactive | inactive | inactive | – | – | inactive | inactive
CC(C(=O)O)c1ccc(/C=C2\CCCCC2=O)cc1 (stereo not drawn) | 23700 nM (active) | inactive | inactive | inactive | inactive | inactive | inactive | inactive | inactive | inactive | inactive | inactive | inactive | inactive | – | inactive | – | inactive | inactive | –

From PubChem BioAssay (Tox21)
